From PubChem BioAssay (NCATS)
Results filed as inconclusive are left out. Where a call stands in place of a potency, no number is given. Activity calls are given as the source filed them. Calls come from the whole dose curve; as a rule, active = well fitted cell-killing curve with a large enough effect; inconclusive = small, poorly fitted or top-dose-only effect, or effect the other way; inactive = no such curve, though single readings can be large or run the other way.

assay: qHTS of pediatric cancer cell lines to identify multiple opportunities for drug repurposing: Confirmatory screen for NB1643 cells (AID 1347109); details: NB1643 neuroblastoma cell viability; series mostly up to 45.9 µM; note: nearly all actives have a fitted effect of over 45% in size
Text: Drug repurposing or repositioning has been offered as a strategy for drug development in oncology programs. This approach has special potential for childhood cancers and other rare or orphan diseases, where the expected return on new drug development has been a disincentive to pharmaceuticals.
In this project we exploit the poly-pharmacology of drugs to discover new indications via phenotypic screening of a panel of 19 well-characterized cell lines derived from solid tumors seen in children and adolescents. The goal is to identify approved drugs with previously unrecognized anticancer properties that has the potential to reveal new mechanisms and biological processes involved in carcinogenesis or drug resistance. We employed a titration-based paradigm (quantitative high-throughput screening or qHTS), where all compounds were tested at multiple concentrations for their effect on cell viability. Concentration-response curves (CRCs) were derived directly from the primary screen, and both potency and efficacy values were used to identify compounds with robust bioactivity profiles. We screened the NIH Chemical Genomics Center (NCGC) Pharmaceutical Collection (NPC) and Mechanism Interrogation Plate (MIPE) small molecule collections of approved and investigational compounds against these cell lines; and measured metabolically active cells after 48 hours of compound treatment as a proxy for cell viability.
Assay Submitter: Nathalia J. Martinez, National Center for Advancing Translational Sciences, National Institutes of Health, Rockville, MD, USA; email: natalia.martinez@nih.gov
[1] Shen, M et al. Quantitative high-throughput phenotypic screening of pediatric cancer cell lines identifies multiple opportunities for drug repurposing. Oncotarget 2017 Dec 19;9(4):4758-4772. PMID 29435139.
The cells were obtained from University of North Carolina (UNC), Pediatric Preclinical Testing Program (PPT), and Coriell Institute (CI).
qHTS cell viability assay:
Cells were assayed in growth media at a density of 500-1,000 cells/well. Five microliters of cells were dispensed into 1,536-well, white, solid-bottom, TC-treated plates (Greiner Bio One) using a multidrop dispenser and incubated at 37 degrees C, 5% CO2, under a humidified atmosphere for 5 hours. Twenty-three nanoliters of compounds and controls (neutral control DMSO or positive control bortezomib at final concentration of 2.3 µM) were subsequently transferred by Kalypsys pintool. For primary screens, the MIPE collection was tested at 11-point dilutions (final concentrations range from 0.78 nM to 46 µM) and the NPC collection at 8-point dilutions (final concentrations range from 0.59 nM to 46 µM). Compounds tested in follow-up screens were assayed at 11-point dilutions. Cells were incubated for 48 hours, followed by addition of 3 µL of CellTiter-Glo (Promega). After a 15 min incubation at room temperature, samples were analyzed for luminescence intensity using a ViewLux High-throughput CCD imager equipped with clear filters.
Potency is the fitted concentration of half-maximal effect.

Question: With `COc1c(C)c2c(c(O)c1C/C=C(\C)CCC(=O)OCCN1CCOCC1)C(=O)OC2` as the compound, how does the Potency read?
Answer: Its Potency is 1.31 µM (active).

Question: With `CC[C@@]1(O)C(=O)OCc2c1cc1n(c2=O)Cc2c-1nc1ccccc1c2/C=N/OC(C)(C)C` as the compound, how does the Potency read?
Answer: The Potency was 0.0414 µM (active).

Question: Which Potency does the source give for `CC(=O)OCC(=O)[C@@]1(O)[C@H](OC(C)=O)C[C@H]2[C@@H]3CCC4=CC(=O)C=C[C@]4(C)[C@@]3(F)[C@@H](O)C[C@@]21C` here?
Answer: The Potency was “inactive”.

Question: With `CN(C)CCN(Cc1ccsc1)c1ccccn1` as the compound, how does the Potency read?
Answer: Its Potency is “inactive”.

Question: With `CCCCC(=O)OCC(=O)[C@H]1[C@H](C)C[C@H]2[C@@H]3C[C@H](F)C4=CC(=O)C=C[C@]4(C)[C@@]3(F)[C@@H](O)C[C@@]21C` as the compound, how does the Potency read?
Answer: The Potency was 18.5 µM (active).

Question: Which Potency does the source give for `CC(=O)OCC(=O)[C@@]1(O)CCC2C3CCC4=CC(=O)CC[C@]4(C)C3[C@@H](O)C[C@@]21C` (some centres not stated) here?
Answer: Its Potency is “inactive”.

Question: Which Potency does the source give for `N=C(N)c1ccc(OCCCOc2ccc(C(=N)N)cc2)cc1` here?
Answer: Its Potency is “inactive”.

Question: For `CO[C@@H]1[C@@H](OC)[C@H](C)[C@@](O)(CC(=O)O)O[C@H]1[C@H](C)[C@H]1O[C@@]2(CC[C@@](C)([C@H]3CC[C@@](C)([C@@H]4O[C@@H]([C@H]5O[C@](C)(O)[C@H](C)C[C@@H]5C)C[C@@H]4OC4C[C@H](OC)[C@@H](OC)[C@H](C)O4)O3)O2)C[C@H](O)[C@H]1C` (some centres not stated), which Potency is on record?
Answer: The Potency was 0.737 µM (active).

Question: For `CCCC(=O)O[C@]1(C(=O)CCl)[C@@H](C)C[C@H]2[C@@H]3CCC4=CC(=O)C=C[C@]4(C)[C@@]3(F)C(=O)C[C@@]21C`, which Potency is on record?
Answer: Its Potency is “inactive”.

Question: For `CCCC(=O)O[C@]1(C(=O)COC(=O)CC)CC[C@H]2[C@@H]3CCC4=CC(=O)CC[C@]4(C)[C@H]3[C@@H](O)C[C@@]21C`, which Potency is on record?
Answer: Its Potency is “inactive”.

Question: Which Potency does the source give for `Nc1c2ccccc2nc2ccccc12` here?
Answer: The Potency was 4.14 µM (active).

Question: For `CC(C)(C)CC(=O)OCC(=O)[C@@]1(O)CC[C@H]2[C@@H]3CCC4=CC(=O)C=C[C@]4(C)[C@H]3[C@@H](O)C[C@@]21C`, which Potency is on record?
Answer: The Potency was “inactive”.

Question: For `CCC1=C[C@@H]2CN(C1)Cc1c([nH]c3ccccc13)[C@@](C(=O)OC)(c1cc3c(cc1OC)N(C)[C@H]1[C@@](O)(C(=O)OC)[C@H](OC(C)=O)[C@]4(CC)C=CCN5CC[C@]31[C@@H]54)C2`, which Potency is on record?
Answer: Its Potency is 0.104 µM (active).

Question: For `C[C@]12CCC(=O)C=C1CC[C@@H]1[C@@H]2[C@@H](O)C[C@@]2(C)[C@H]1CC[C@]2(O)C(=O)COC(=O)CCC(=O)O`, which Potency is on record?
Answer: The Potency was “inactive”.

Question: With `Nc1ccc2cc3ccc(N)cc3nc2c1` as the compound, how does the Potency read?
Answer: The Potency was 7.37 µM (active).

Question: For `C[C@H]1C[C@H]2[C@@H]3CCC4=CC(=O)C=C[C@]4(C)[C@H]3C(=O)C[C@]2(C)[C@@]1(O)C(=O)CO`, which Potency is on record?
Answer: Its Potency is 2.61 µM (active).

Question: For `O=c1[nH]sc2cc(Cl)ccc12`, which Potency is on record?
Answer: Its Potency is 8.27 µM (active).

Question: For `CC(=O)O[C@@H]1C(=O)O[C@@H]2[C@H]1OC(=O)[C@@H]2OC(C)=O`, which Potency is on record?
Answer: Its Potency is “inactive”.

Question: With `CC(C)=CCC/C(C)=C/CC/C(C)=C/C(=O)OCC(=O)[C@@]1(O)CC[C@H]2[C@@H]3CCC4=CC(=O)C=C[C@]4(C)[C@H]3[C@@H](O)C[C@@]21C` as the compound, how does the Potency read?
Answer: Its Potency is 23.3 µM (active).

Question: For `O=[N+]([O-])c1ccc(O)c2ncccc12`, which Potency is on record?
Answer: The Potency was 14.7 µM (active).

Question: For `CCc1cc2cc(OC)c(OC)cc2c(Cc2ccccc2)n1`, which Potency is on record?
Answer: Its Potency is “inactive”.

Question: Which Potency does the source give for `CCOC(=O)O[C@]1(C(=O)OCCl)CC[C@H]2[C@@H]3CCC4=CC(=O)C=C[C@]4(C)[C@H]3[C@@H](O)C[C@@]21C` here?
Answer: Its Potency is “inactive”.

Question: Which Potency does the source give for `Cc1cc(OCCOCC[N+](C)(C)Cc2ccccc2)ccc1C(C)(C)CC(C)(C)C` here?
Answer: The Potency was 8.27 µM (active).

Question: Which Potency does the source give for `CCC(=O)O[C@]1(C(=O)COC)[C@@H](C)C[C@H]2[C@@H]3CCC4=CC(=O)C=C[C@]4(C)C3(F)[C@@H](O)C[C@@]21C` (some centres not stated) here?
Answer: The Potency was “inactive”.

Question: With `CCN(CC)CC(=O)OCC(=O)[C@@]1(O)CC[C@H]2[C@@H]3CCC4=CC(=O)CC[C@]4(C)[C@H]3[C@@H](O)C[C@@]21C` as the compound, how does the Potency read?
Answer: Its Potency is “inactive”.

Question: Which Potency does the source give for `CC(=O)[C@@]1(O)CC[C@H]2[C@@H]3C[C@H](C)C4=CC(=O)CC[C@]4(C)[C@H]3CC[C@@]21C` here?
Answer: Its Potency is “inactive”.

Question: Which Potency does the source give for `CCCCC(CC)CNC(=O)CC(C)OC(=O)CCC(=O)O` (configuration not stated) here?
Answer: Its Potency is “inactive”.
